19 compounds from PubChem BioAssay (EPA / NIEHS) can be followed below.

Inconclusive results are not listed. Calls of active or inactive are those of the source. How the source made its calls, unless noted: active means hit-call score of the fitted dose curve at least 0.9, where 1 is the maximum; inconclusive means response in the unintended direction; inactive means score below 0.9.

Assay [1] addresses human Acetylcholinesterase (AChE), ACHE (gene 43) (UniProt P22303). Put plainly: NVS_ENZ_hAChE: NovaScreen (NVS) Enzymatic Assay for human Acetylcholinesterase (AChE) (AID 2283129). In short, it runs like this:
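Actives from a duplicate single-point screen (25 uM) were followed up in concentration series. Enzyme activity read by absorbance (colorimetric) 0.33 hour after dosing, cell-free, normalized to DMSO, with loss of signal scored.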

Assay [2] deals with human AMP-activated Protein Kinase, alpha 1 (AMPKa1), PRKAA1 (gene 5562) (UniProt Q13131). The assay is described as follows: NVS_ENZ_hAMPKa1: NovaScreen (NVS) Enzymatic Assay for human AMP-activated Protein Kinase, alpha 1 (AMPKa1) (AID 2283130). A digest of the protocol:
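Compounds were screened in duplicate at 25 uM, and those reaching ~30% inhibition were titrated up to 50 uM. The enzyme was recombinant human AMPKα1, and kinase turnover was read by fluorescence/mobility shift 1 h post-dosing as loss of signal versus DMSO.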

The target of assay [3] is human Aurora Kinase A - serine/threonine-protein Kinase 6 (AurA), AURKA (gene 6790) (UniProt O14965). Put plainly: NVS_ENZ_hAurA: NovaScreen (NVS) Enzymatic Assay for human Aurora Kinase A - serine/threonine-protein Kinase 6 (AurA) (AID 2283142). In short, it runs like this: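 Recombinant human AurA activity read by fluorescence after mobility-shift separation of product from substrate; 1 hour incubation. Chemicals first run in duplicate at 25 uM, then concentration series to 50 uM if over threshold; fitted relative to DMSO.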
human Aurora Kinase A - serine/threonine-protein Kinase 6 (AurA), AURKA (gene 6790), sequence (O14965 whole entry, looked up): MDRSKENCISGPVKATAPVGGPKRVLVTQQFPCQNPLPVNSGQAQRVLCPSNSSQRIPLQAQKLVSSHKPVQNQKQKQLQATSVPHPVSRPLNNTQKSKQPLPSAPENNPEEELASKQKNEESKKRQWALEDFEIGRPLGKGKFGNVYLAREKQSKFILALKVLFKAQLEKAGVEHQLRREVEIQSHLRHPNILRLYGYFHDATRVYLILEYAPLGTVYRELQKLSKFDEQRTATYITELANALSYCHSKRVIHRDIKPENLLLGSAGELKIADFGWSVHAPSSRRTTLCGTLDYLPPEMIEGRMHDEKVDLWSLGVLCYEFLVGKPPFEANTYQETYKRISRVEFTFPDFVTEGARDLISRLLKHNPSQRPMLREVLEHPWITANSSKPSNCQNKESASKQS

Assay [4] has as its target human Fibroblast Growth Factor Receptor 1 (FGFR1), FGFR1 (gene 2260) (UniProt P11362). Put plainly: NVS_ENZ_hFGFR1: NovaScreen (NVS) Enzymatic Assay for human Fibroblast Growth Factor Receptor 1 (FGFR1) (AID 2283159).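 On AC50: hits lower the signal so potencies describe inhibitors of the kinase.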 In short, it runs like this:
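Cell-free recombinant kinase with fluorescent substrate, product separated by electrophoretic mobility shift; read 1 hour after dosing, loss of signal relative to DMSO. Initial screen in duplicate at 25 uM, actives followed in concentration series.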

Assay [5] concerns the target human p21 Activated Kinase 4 (PAK4), PAK4 (gene 10298) (UniProt O96013). The assay is described as follows: NVS_ENZ_hPAK4: NovaScreen (NVS) Enzymatic Assay for human p21 Activated Kinase 4 (PAK4) (AID 2283189). A digest of the protocol:
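Extracted PAK4 enzyme activity read by fluorescence with mobility-shift separation 1 h after chemical addition. Duplicate single-concentration screen at 25 uM, DMSO as negative control.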

Assay [6] deals with rat Monoamine Oxidase, MAO-B, Peripheral (MAOBP), Maob (gene 25750) (UniProt P19643). The assay is described as follows: NVS_ENZ_rMAOBP: NovaScreen (NVS) Enzymatic Assay for rat Monoamine Oxidase, MAO-B, Peripheral (MAOBP) (AID 2283242).
rat Monoamine Oxidase, MAO-B, Peripheral (MAOBP), Maob (gene 25750), sequence (P19643 whole entry, looked up): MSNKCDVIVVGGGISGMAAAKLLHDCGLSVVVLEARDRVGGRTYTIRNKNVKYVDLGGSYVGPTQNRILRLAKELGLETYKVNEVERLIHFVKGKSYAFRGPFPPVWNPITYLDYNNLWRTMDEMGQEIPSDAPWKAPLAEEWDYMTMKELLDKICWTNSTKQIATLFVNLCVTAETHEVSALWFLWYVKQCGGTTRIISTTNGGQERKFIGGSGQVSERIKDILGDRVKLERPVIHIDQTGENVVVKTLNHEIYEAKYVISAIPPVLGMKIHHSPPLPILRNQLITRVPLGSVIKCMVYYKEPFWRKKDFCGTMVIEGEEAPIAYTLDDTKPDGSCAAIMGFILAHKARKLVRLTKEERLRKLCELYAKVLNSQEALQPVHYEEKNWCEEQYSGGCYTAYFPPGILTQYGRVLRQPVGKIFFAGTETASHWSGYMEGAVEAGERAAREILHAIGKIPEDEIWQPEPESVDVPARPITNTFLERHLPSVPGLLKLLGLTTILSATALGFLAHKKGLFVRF
The target in assay [7] is Norway rat Vesicular Monoamine Transporter (VMAT2), neurotransmitter transporter, Slc18a2 (gene 25549) (UniProt Q01827). The assay is described as follows: NVS_TR_rVMAT2: NovaScreen (NVS) Transporter Assay for Norway rat Vesicular Monoamine Transporter (VMAT2), neurotransmitter transporter (AID 2283376).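 Further: actives lower the bound radioligand signal below the DMSO level.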 A digest of the protocol:
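Filter-based scintillation counting of radioligand bound to rat forebrain-derived VMAT2 protein, cell-free, 1 h post-dose. Signal loss relative to DMSO control scored; single-concentration duplicate screen (25 uM) followed by concentration-response testing of actives.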

Assay [8] deals with human Caspase 2 (CASP2), CASP2 (gene 835) (UniProt P42575). The assay is described as follows: NVS_ENZ_hCASP2: NovaScreen (NVS) Enzymatic Assay for human Caspase 2 (CASP2) (AID 2283135). A digest of the protocol: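 Single-point duplicate testing at 25 uM preceded concentration series topping at 50 uM. Activity of the recombinant E. coli-derived protease was followed by fluorescent substrate cleavage 1 h post-dosing, relative to DMSO.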
human Caspase 2 (CASP2), CASP2 (gene 835), sequence (P42575 whole entry, looked up): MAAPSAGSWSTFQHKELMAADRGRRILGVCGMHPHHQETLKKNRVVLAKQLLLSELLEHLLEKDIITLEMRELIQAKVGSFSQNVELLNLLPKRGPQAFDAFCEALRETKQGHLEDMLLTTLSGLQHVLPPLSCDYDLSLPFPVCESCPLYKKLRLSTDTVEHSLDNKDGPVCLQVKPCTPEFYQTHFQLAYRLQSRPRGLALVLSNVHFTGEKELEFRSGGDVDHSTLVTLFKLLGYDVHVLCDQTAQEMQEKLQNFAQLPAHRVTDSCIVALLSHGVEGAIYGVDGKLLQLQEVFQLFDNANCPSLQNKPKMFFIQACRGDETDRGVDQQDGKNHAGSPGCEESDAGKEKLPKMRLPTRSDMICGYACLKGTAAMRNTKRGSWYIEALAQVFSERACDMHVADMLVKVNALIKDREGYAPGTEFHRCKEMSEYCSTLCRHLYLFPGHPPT

In assay [9] the target is human Matrix Metalloproteinase-1 (MMP1), MMP1 (gene 4312) (UniProt P03956). Put plainly: NVS_ENZ_hMMP1: NovaScreen (NVS) Enzymatic Assay for human Matrix Metalloproteinase-1 (MMP1) (AID 2283181). A digest of the protocol: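 Cell-free fluorescent substrate assay of human MMP1, read after 1 h. A single 25 uM duplicate screen was followed by concentration series to a maximum of 50 uM for actives meeting threshold; inhibition analysed against DMSO baseline.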
human Matrix Metalloproteinase-1 (MMP1), MMP1 (gene 4312), sequence (P03956 whole entry, looked up): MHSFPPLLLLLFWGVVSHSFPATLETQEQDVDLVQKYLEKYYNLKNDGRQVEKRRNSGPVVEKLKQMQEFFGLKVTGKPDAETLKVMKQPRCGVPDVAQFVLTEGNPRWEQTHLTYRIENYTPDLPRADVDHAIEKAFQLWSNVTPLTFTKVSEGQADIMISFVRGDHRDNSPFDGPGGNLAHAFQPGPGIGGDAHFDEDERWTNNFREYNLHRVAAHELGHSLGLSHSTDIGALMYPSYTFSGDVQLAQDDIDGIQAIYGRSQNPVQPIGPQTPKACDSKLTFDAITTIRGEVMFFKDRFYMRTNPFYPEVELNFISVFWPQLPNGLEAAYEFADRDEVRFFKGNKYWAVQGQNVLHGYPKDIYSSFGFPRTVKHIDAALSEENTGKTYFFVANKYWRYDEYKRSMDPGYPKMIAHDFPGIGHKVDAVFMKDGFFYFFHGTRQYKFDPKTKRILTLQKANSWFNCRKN

For assay [10], the target named is human Epidermal Growth Factor Receptor (EGFR), EGFR (gene 1956) (UniProt P00533). The assay is described as follows: NVS_ENZ_hEGFR: NovaScreen (NVS) Enzymatic Assay for human Epidermal Growth Factor Receptor (EGFR) (AID 2283151). A digest of the protocol: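 Cell-free kinase assay, fluorescence plus electrophoretic mobility shift separating substrate and product, read 1 hour after dosing; loss of signal vs DMSO. Duplicate screen at 25 uM, then concentration-response to 50 uM.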

The subject of assay [11] is rat Monoamine Oxidase, MAO-A, Central (MAOAC), gene 29253. Put plainly: NVS_ENZ_rMAOAC: NovaScreen (NVS) Enzymatic Assay for rat Monoamine Oxidase, MAO-A, Central (MAOAC) (AID 2283243).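 Further: potency refers to inhibition seen as signal drop below DMSO baseline.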 In short, it runs like this: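 Enzyme from rat brain, cell-free radiodetection format. Counts taken at 1.5 h; activity fitted against DMSO baseline, loss of signal marking inhibition. Confirmatory concentration series followed the 25 uM duplicate screen.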

The target in assay [12] is rat Monoamine Oxidase, MAO-B, Central (MAOBC), Maob (gene 25750) (UniProt P19643). The assay is described as follows: NVS_ENZ_rMAOBC: NovaScreen (NVS) Enzymatic Assay for rat Monoamine Oxidase, MAO-B, Central (MAOBC) (AID 2283238). A digest of the protocol: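 Cell-free radiometric assay, rat brain lysate. Read-out: scintillation counts, 1.17 h post-dosing. Screen 25 uM in duplicate; actives (e.g. ≥30% inhibition) then singleton concentration-response, max 50 uM. Activity loss fitted relative to DMSO.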
rat Monoamine Oxidase, MAO-B, Central (MAOBC), Maob (gene 25750), sequence (P19643 whole entry, looked up): as the sequence (P19643 whole entry, looked up) above

The target of assay [13] is bovine Gamma-Aminobutyric Acid Type A Receptor BDZ, alpha 1 site (GABARa1), GABRA1 (gene 780973) (UniProt P08219). Put plainly: NVS_LGIC_bGABARa1: NovaScreen (NVS) Ligand-Gated Ion Channel Assay for bovine Gamma-Aminobutyric Acid Type A Receptor BDZ, alpha 1 site (GABARa1) (AID 2283321). In short, it runs like this:
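Bovine cortex membrane preparation, benzodiazepine site on GABA-A alpha1; specific radioligand displacement read after 0.75 h by filtration and scintillation. Screen at 25 uM, then singleton titrations up to 50 uM; DMSO baseline.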

Assay [14] has as its system rat Monoamine Oxidase, MAO-A, Peripheral (MAOAP), gene 29253. The assay is described as follows: NVS_ENZ_rMAOAP: NovaScreen (NVS) Enzymatic Assay for rat Monoamine Oxidase, MAO-A, Peripheral (MAOAP) (AID 2283237). In short, it runs like this:
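Scintillation counting tracked MAO-A activity in a cell-free rat liver mitochondrial membrane prep, read 1.17 hours after compound addition. Single-point duplicate testing at 25 uM preceded concentration-response follow-up; activity was fitted relative to DMSO.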

Assay [15] addresses rat Oxytocin Receptor (OXT), Oxtr (gene 25342) (UniProt P70536). Put plainly: NVS_GPCR_rOXT: NovaScreen (NVS) G Protein-Coupled Receptor Assay for rat Oxytocin Receptor (OXT) (AID 2283330). In short, it runs like this: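 Binding to rat uterine membrane receptor was followed by scintillation counting of filter-trapped radioligand after 1 h. A 25 uM duplicate single-point screen preceded concentration series with a top of 50 uM. Signal loss was analysed relative to DMSO.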

Assay [16] deals with human Phosphatase and Tensin Homolog (PTEN), PTEN (gene 5728) (UniProt P60484). The assay is described as follows: NVS_ENZ_hPTEN: NovaScreen (NVS) Enzymatic Assay for human Phosphatase and Tensin Homolog (PTEN) (AID 2283203). A digest of the protocol:
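Loss of fluorescent product signal after mobility-shift separation reports PTEN activity, recombinant human enzyme, 1 h after compound addition. Single 25 uM duplicate screen, then concentration-response on actives; DMSO baseline.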

Assay [17] concerns the target human Raf-1 Proto-Oncogene, serine/threonine Kinase (RAF1), RAF1 (gene 5894) (UniProt P04049). Put plainly: NVS_ENZ_hRAF1: NovaScreen (NVS) Enzymatic Assay for human Raf-1 Proto-Oncogene, serine/threonine Kinase (RAF1) (AID 2283216). In short, it runs like this:
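Single-point screening at 25 uM (duplicate), followed by singleton concentration-response to 50 uM maximum for chemicals exceeding threshold. Enzyme activity from fluorescent substrate-product mobility-shift separation after 1 h, relative to DMSO.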

A short description of assay [18]: ATG_M_32_XSP2: Attagene TRANS-FACTORIAL Multi-Species (XSP2) HepG2 Assay for M19 Transcription Factor (Internal Marker) (AID 2283826). In short, it runs like this:
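Total RNA is taken from compound-treated HepG2 cells after 24 h and reverse-transcribed; reporter cDNA is PCR-amplified, end-labelled with 6-FAM, digested with HpaI for 2h at 37 C and sized by capillary electrophoresis. Activity is fitted in the positive direction against DMSO.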

The nature of assay [19]: CCTE_Harrill_HTTr_Apoptosis_PRF_DMEM_12hr: (Pilot) CCTE's 12-hour Apoptosis Assessment for the High-Throughput Transcriptomics (HTTr) Platform, in MCF-7 cells cultured in phenol red-free DMEM + 10% charcoal-stripped fetal bovine serum, Harrill Lab (AID 2283985; active means hit-call score of the fitted dose curve at least 0.9, where 1 is the maximum; inactive means score below 0.9). In short, it runs like this:
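Caspase-3/7 activity by CellEvent Green high content imaging after 12 h compound exposure (eight concentrations) in MCF-7 grown in phenol red-free DMEM plus 10% charcoal-stripped serum; DMSO as baseline.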

human AMP-activated Protein Kinase, alpha 1 (AMPKa1), PRKAA1 (gene 5562), sequence (Q13131 whole entry, looked up): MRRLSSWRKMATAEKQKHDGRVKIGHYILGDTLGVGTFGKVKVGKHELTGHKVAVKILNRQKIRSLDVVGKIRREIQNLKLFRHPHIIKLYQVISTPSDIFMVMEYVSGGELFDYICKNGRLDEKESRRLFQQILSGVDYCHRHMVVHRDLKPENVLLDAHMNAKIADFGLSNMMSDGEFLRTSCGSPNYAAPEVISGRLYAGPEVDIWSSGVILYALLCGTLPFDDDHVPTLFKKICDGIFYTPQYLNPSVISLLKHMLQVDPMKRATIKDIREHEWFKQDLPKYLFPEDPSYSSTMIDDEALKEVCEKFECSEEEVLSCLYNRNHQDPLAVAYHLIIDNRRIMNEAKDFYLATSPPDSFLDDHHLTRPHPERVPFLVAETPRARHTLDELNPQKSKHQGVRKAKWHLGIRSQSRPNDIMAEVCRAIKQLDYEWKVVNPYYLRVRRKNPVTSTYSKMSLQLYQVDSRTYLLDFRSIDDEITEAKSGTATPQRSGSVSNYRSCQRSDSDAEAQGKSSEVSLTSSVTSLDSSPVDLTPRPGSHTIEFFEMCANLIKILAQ
human p21 Activated Kinase 4 (PAK4), PAK4 (gene 10298), sequence (O96013 whole entry, looked up): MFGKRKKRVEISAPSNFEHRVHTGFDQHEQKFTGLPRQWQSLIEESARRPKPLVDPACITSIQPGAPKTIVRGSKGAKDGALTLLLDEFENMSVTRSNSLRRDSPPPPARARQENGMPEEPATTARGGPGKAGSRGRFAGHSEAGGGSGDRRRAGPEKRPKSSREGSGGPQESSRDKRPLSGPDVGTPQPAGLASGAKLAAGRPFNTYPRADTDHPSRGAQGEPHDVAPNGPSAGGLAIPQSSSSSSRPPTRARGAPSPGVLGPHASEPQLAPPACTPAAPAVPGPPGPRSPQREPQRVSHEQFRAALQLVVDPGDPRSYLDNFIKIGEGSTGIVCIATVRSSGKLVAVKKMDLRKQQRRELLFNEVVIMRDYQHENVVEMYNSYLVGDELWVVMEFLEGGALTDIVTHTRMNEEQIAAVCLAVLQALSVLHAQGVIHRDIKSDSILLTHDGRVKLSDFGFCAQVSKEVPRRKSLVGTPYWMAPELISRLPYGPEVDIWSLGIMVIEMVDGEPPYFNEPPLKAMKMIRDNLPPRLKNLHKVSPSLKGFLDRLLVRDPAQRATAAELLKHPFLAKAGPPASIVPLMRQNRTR
Norway rat Vesicular Monoamine Transporter (VMAT2), neurotransmitter transporter, Slc18a2 (gene 25549), sequence (Q01827 whole entry, looked up): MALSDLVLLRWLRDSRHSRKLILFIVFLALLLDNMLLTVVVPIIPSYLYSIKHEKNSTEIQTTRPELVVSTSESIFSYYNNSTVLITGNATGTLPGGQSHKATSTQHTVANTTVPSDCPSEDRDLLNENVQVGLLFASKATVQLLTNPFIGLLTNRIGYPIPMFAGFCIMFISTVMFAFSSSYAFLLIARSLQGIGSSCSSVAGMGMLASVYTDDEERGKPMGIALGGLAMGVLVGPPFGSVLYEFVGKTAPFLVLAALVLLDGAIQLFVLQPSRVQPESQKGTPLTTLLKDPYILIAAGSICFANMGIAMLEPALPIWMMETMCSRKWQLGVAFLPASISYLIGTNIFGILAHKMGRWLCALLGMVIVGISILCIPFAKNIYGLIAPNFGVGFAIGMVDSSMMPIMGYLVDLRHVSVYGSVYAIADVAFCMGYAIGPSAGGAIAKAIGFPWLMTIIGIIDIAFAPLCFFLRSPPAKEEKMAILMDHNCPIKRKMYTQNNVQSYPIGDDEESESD
human Acetylcholinesterase (AChE), ACHE (gene 43), sequence (P22303 whole entry, looked up): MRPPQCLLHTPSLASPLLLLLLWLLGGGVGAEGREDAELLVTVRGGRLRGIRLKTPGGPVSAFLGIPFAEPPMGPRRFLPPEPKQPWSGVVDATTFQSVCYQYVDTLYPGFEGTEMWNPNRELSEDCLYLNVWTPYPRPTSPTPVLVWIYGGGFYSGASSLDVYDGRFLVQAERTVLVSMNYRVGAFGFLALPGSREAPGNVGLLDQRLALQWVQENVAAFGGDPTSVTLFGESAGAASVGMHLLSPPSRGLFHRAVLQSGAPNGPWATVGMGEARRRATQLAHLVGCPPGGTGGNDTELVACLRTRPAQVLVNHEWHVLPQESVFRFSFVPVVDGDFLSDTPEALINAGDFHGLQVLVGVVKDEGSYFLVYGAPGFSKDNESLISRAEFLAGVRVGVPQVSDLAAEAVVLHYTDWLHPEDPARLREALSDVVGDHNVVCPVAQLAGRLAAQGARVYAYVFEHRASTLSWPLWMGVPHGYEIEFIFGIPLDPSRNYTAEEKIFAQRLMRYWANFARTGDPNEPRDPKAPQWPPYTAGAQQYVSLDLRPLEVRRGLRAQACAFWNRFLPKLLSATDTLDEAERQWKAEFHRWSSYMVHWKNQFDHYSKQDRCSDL
bovine Gamma-Aminobutyric Acid Type A Receptor BDZ, alpha 1 site (GABARa1), GABRA1 (gene 780973), sequence (P08219 whole entry, looked up): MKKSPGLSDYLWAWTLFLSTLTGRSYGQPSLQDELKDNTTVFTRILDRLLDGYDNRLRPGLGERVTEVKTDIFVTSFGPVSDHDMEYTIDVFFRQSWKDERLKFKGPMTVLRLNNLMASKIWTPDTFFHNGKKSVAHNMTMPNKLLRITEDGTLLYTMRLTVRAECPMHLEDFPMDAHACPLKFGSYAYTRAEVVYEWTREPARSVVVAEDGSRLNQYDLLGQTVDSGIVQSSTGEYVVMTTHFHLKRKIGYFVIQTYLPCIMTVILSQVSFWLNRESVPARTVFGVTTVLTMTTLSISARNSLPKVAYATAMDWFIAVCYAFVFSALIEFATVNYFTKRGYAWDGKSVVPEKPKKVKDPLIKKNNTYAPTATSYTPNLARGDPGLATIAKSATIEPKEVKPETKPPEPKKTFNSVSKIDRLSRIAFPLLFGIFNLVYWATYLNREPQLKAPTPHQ

For the compound `CCN(C(=O)c1cc(C)cc(OC[C@H](C)Nc2ccncc2)c1)C(C)C`, in [1], the AC50 was 6.7 µM (active).

Take `O=C(c1ccc(OCCN2CCCCC2)cc1)c1c(-c2ccc(O)cc2)sc2cc(O)ccc12`: the AC50 is 0.0103 µM (active) in [1]; 18.9 µM (active) in assay [2]; 36.2 µM (active) in assay [4]; 10.8 µM (active) in [6]; 0.563 µM (active) in assay [7]. For the same compound, the call in [3] and in assay [5] was inactive.

`O=C(OC[C@H]1O[C@@H](OC(=O)c2cc(O)c(O)c(OC(=O)c3cc(O)c(O)c(O)c3)c2)[C@H](OC(=O)c2cc(O)c(O)c(OC(=O)c3cc(O)c(O)c(O)c3)c2)[C@@H](OC(=O)c2cc(O)c(O)c(OC(=O)c3cc(O)c(O)c(O)c3)c2)[C@@H]1OC(=O)c1cc(O)c(O)c(OC(=O)c2cc(O)c(O)c(O)c2)c1)c1cc(O)c(O)c(OC(=O)c2cc(O)c(O)c(O)c2)c1`: the AC50 in assay [1] was 0.644 µM (active); in assay [8] it was 4.65 µM (active).

Consider `O=c1[nH]c2ccc(S(=O)CCN3CCC(Cc4ccc(F)cc4)CC3)cc2o1` (stereo unspecified), for which the AC50 in [1] was 3.71 µM (active). Moreover, the result in [9] was inactive.

With `CCCCCCOC(=O)CC(CC(=O)OCCCCCC)(OC(=O)CCC)C(=O)OCCCCCC`, the outcome in assay [1] and in [8] was inactive.

Regarding `CN(C)C(=O)NC1(c2ccccc2)CCN(CCC[C@]2(c3ccc(Cl)c(Cl)c3)CCCN(C(=O)c3ccccc3)C2)CC1`, in assay [1], the AC50 is 5.13 µM (active). Also, the compound was classed as inactive in assay [2], in [3], in [10], in assay [4], in assay [5] and in [6].

Take `c1ccc2c(c1)Cc1ccccc1-2`: the compound was classed as inactive in [1] and in assay [8].

For the compound `COc1ccc(-n2nc(C(F)F)cc2-c2ccc(S(C)=O)cc2)cc1` (stereo unspecified), the outcome in assay [1] and in assay [5] was inactive. Also, the AC50 in [7] was 4.96 µM (active).

For the compound `CCOC(=O)O[C@H](C)OC(=O)c1ccc2c(c1)cc(C(=O)NC1CCN(C(C)C)CC1)n2Cc1cc(-c2ccc(Cl)s2)on1`, the AC50 was 5.36 µM (active) in [1], 23.6 µM (active) in assay [11] and 5.06 µM (active) in [7]. For the same compound, the compound was classed as inactive in assay [9].

Turning to `COc1cccc(-c2ccc(/C=C\CN3CCCCCC3)cc2Cl)c1`, the AC50 was 22.6 µM (active) in assay [1]; 34.6 µM (active) in assay [2]; 27.7 µM (active) in assay [12]; 11.6 µM (active) in assay [6]; 11.7 µM (active) in assay [13].

For the compound `COc1cc(C(C)C)c2c(c1)S(=O)(=O)N(COc1cc(=O)n3cccc(OCCN4CCCCC4)c3n1)C2=O`, the half-maximal activity concentration (AC50) in assay [1] was 5.52 µM (active).

As for `CC(C)CCCCCCCOC(=O)CCCCC(=O)OCCCCCCCC(C)C`, in assay [1], the AC50 is 7.43 µM (active).

`CCOC(=O)CCC(=O)OCC`: the compound was called inactive in assay [1] and in [5]. For the same compound, in assay [6], the AC50 was 34.7 µM (active).

For `O=C1OC(c2ccc(O)cc2)(c2ccc(O)cc2)c2ccccc21`, in assay [1], the outcome was inactive.

Take `CCCCC(CC)COC(=O)CCCCCCCC(=O)OCC(CC)CCCC` (stereo unspecified): the compound was called inactive in assay [1].

For `COc1ccc2cc(S(=O)(=O)N[C@H](CC(=O)N[C@H](Cc3ccc(CN4[C@H](C)CCC[C@@H]4C)cc3)C(=O)N(C)C(C)C)c3ccc4c(c3)OCO4)ccc2c1`, the outcome in assay [1], in [8], in [9], in assay [6] and in assay [15] was inactive. Moreover, the AC50 in assay [14] was 36 µM (active).

In the case of `NC(=O)N(O)[C@@H]1C=C[C@H](Oc2cccc(Oc3ccc(F)cc3)c2)C1`, the result in assay [1], in assay [8], in [16] and in assay [13] was inactive.

With `CCc1nc(N)nc(N)c1-c1ccc(Cl)cc1`, in assay [1], the compound was called inactive.

Turning to `O=C(O)Cc1cc(I)c(Oc2cc(I)c(O)c(I)c2)c(I)c1`, the AC50 in assay [1] was 2.92 µM (active); in [3] it was 0.00511 µM (active). Besides, the compound was called inactive in assay [10], in assay [5], in assay [17], in assay [12], in [18] and in assay [19].
